# Test results published in PubChem BioAssay AID1490 (National Center for Advancing Translational Sciences (NCATS), 2009).
# Values joined by “and” are separate entries in the source; they are usually repeats but may differ in a detail not shown here. Identical values can stand only once. In all, about 310,000 compounds went through this assay and about 11,000 (3.5%) were called active. About 4% were inconclusive and are not listed. The sample as a whole holds a higher share of actives than the screen did. A number with no mark means an inactive call. Calls follow the shape of the dose curve; as a rule, active = well fitted inhibition curve with a large enough effect; inconclusive = small, poorly fitted or top-dose-only effect, or another doubt; inactive = no such curve, though single readings can be large or run the other way.
# Target: 4'-phosphopantetheinyl transferase ffp (Bacillus subtilis) (UniProt Q9F4F7)
# Assay: qHTS Assay for Inhibitors of Bacillus subtilis Sfp phosphopantetheinyl transferase (PPTase);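 also: the enzyme is Sfp with the accession as filed and its product quenches rhodamine fluorescence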;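 as to largest response in the series, negative = inhibition: 0% = enzyme reaction without inhibitor and -100% = no enzyme wells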
# Conditions: Biochemical Sfp PPTase activity
# Method in brief: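 Buffer: 50 mM Hepes-Na pH 7.6, 10 mM MgCl2, 0.01% Nonidet P-40, 0.01% BSA. Enzyme 15 nM, pre-exposed to compound 15 min; substrates then added and fluorescence change tracked over 30 min.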
# Potency is read from the fitted curve at half-maximal effect.
SMILES,"largest response in the series, negative = inhibition",Potency
N#CC1=C(N)Oc2[nH]c(=S)[nH]c(=O)c2C12C(=O)Nc1ccccc12 (stereo not drawn),–,39.8 µM (active)
CC(C)Sc1ncnc2c1cnn2-c1ccccc1,-5.09%,–
O=S(=O)(NC1CC1)c1ccc(Cl)cc1,10.7%,–
COC(=O)C(C)Oc1ccc2c(c1)O/C(=C\c1cccc(Br)c1)C2=O (stereo not drawn),-9.46%,–
COc1ccc(C(=O)/C=C/c2cccnc2)c(OC)c1,9.73%,–
Cn1c(CSCC(=O)Nc2ccccc2)nnc1SCc1ccccc1,-1.75%,–
O=C(O)C1CC=CC2CCN(C3CCCCC3)C(=O)C21 (stereo not drawn),40%,–
COc1ccc(CCNC(=O)c2c(C)nn(-c3ccccc3)c2Cl)cc1,9.27%,–
CCn1cc(C(=O)N[C@@H](C)C(=O)NCCO)c(=O)c2cc3c(cc21)OCO3,20.9%,–
O=C(NC(=S)Nc1ccc(S(=O)(=O)N2CCOCC2)cc1)c1ccccc1[N+](=O)[O-],-9.64%,–
S=C(NCCc1ccccc1)Nc1ccccc1,-0.65%,–
Cc1ccc(OC(=O)c2c(C)nn(-c3ccccc3)c2C)cc1,-5.58%,–
COc1ccc(-c2c3c(=O)n(C)c(=O)n(C)c3cn2-c2cccc(OC)c2)cc1,3.62%,–
COc1ccc(/C=C(/NC(=O)c2ccccc2)C(=O)Nc2cccc(C(=O)O)c2)cc1,2.19%,–
C[C@@H](NC(=O)OC(C)(C)C)c1nnc(S(=O)(=O)Cc2ccccc2)o1,–,22.4 µM (active)
Cc1ccc(-n2c(SCC(=O)NCCC3=CCCCC3)nc3n[nH]c(C)c3c2=N)cc1Cl,14.5%,–
COC(=O)C(C(=O)OC)C1c2ccccc2C=C(C2CC2)N1C(=O)OC (stereo not drawn),22.5% and 27.4%,–
CC1CCN(S(=O)(=O)c2ccc(NC(=O)C3CC(=O)N(c4ccccc4)C3)cc2)CC1 (stereo not drawn),6.28%,–
CC1=CCC2C(=O)N(c3cccc(C(=O)NC(C)c4ccccc4)c3)C(=O)C2C1 (stereo not drawn),5.16%,–
O=C(O)CCCC(=O)N1N=C(c2ccco2)CC1c1ccco1 (stereo not drawn),5.11%,–

SMILES,"largest response in the series, negative = inhibition",Potency
CC[C@@]12C=C(/C=C/c3ccccc3)[C@](CC)(C1)[C@H](c1ccccc1)CC2=O,-22.6%,–
COc1ccc2[nH]c(=O)c(CNc3ccc(C)c(C)c3)cc2c1,–,50.1 µM (active)
CC1C(=O)Nc2ccccc2N1C(=O)c1ccc(F)cc1F (stereo not drawn),9.39%,–
COc1cccc(OCc2cc(C(=O)N3CCN(C(=O)c4ccco4)CC3)no2)c1,10.6%,–
CC(OC(=O)CN1C(=O)COc2ccccc21)C(=O)NCc1ccc(F)cc1 (stereo not drawn),16.7%,–
COc1ccccc1N1CC(C(=O)Nc2nnc(SCC(=O)NCC3CCCO3)s2)CC1=O (stereo not drawn),–,50.1 µM (active)
COc1ccc(N2C(=O)C(Cc3ccccc3)NC2=S)cc1 (stereo not drawn),6.01%,–
COc1ccc(C(=O)NC2CCN(C(=O)Nc3ccc(F)cc3)CC2)cc1,-6.23%,–
COc1ccc(C)cc1NC(=O)CNCc1cccs1,-7.78%,–
CCN(CC)/[N+]([O-])=N/Oc1cc(O/[N+]([O-])=N/N2CCCC2CO)c([N+](=O)[O-])cc1[N+](=O)[O-] (stereo not drawn),-6.67%,–
Clc1ccccc1CSc1nnc(-c2ccco2)c(-c2ccco2)n1,–,20 µM (active)
CSc1nc(C)cc(SC(C(C)=O)C(=O)Nc2ccccc2)n1 (stereo not drawn),–,50.1 µM (active)
N#Cc1c(N)sc2c1CCN(C(=O)OCc1ccccc1)C2,–,20 µM (active)
CCOCCCNC(=O)C1(O)c2cc(Br)ccc2NC(=O)N1c1ccc(C)c(C)c1 (stereo not drawn),-2.61%,–
Cc1ccc(Cn2cc(C(=O)NN)c(=O)c3ccc(F)cc32)cc1,10.7%,–
Cn1c(SCC(=O)N2CCCCC2)nc2c(c1=O)SCC2,15.7%,–
CCc1cccc(C)c1NC(=O)CSc1nnc(-c2ccco2)n1N,-3.08%,–
CN(C)CCN(Cc1ccccc1)S(=O)(=O)c1csc(C(N)=O)c1,4.81%,–
COc1ccc(OC)c(C(c2nnnn2C(C)(C)C)N2CCc3ccccc3C2)c1 (stereo not drawn),6.02%,–
Cc1c(CC(=O)NCC(=O)NCC(=O)O)c(=O)oc2cc3oc4c(c3cc12)CCCC4,-20.1%,–

SMILES,"largest response in the series, negative = inhibition",Potency
CCOC(=O)Cn1c(=O)n(Cc2ccc(OC)cc2)c(=O)c2cccnc21,13%,–
Cc1cc(-c2n[nH]c(=S)n2/N=C/c2ccco2)n[nH]1,–,79.4 µM (active)
CCOC(=O)c1ccc(NC(=O)Cc2cccs2)cc1,0.409%,–
FC(F)Oc1ccc(NC(=S)NCc2ccco2)cc1Cl,-3.21%,–
COCOc1cc(OC)ccc1C(=O)/C=C/c1ccc([N+](=O)[O-])cc1,0.0276%,–
CC1(C)CC(=O)c2cnc3nc4ccccc4n3c2C1,–,50.1 µM (active)
NNC(=O)c1oc2nc(-c3ccccc3)cc(-c3ccco3)c2c1N,-13.3%,–
COc1ccc(N2C(=O)CC(SC(C)C)C2=O)cc1 (stereo not drawn),7.97%,–
COC(=O)Cn1c(O)c(N=NC(=O)OC)c2ccccc21,4.81%,–
COc1cc(C(=S)N2CCOCC2)cc(OC)c1OC(=O)c1cc([N+](=O)[O-])cc([N+](=O)[O-])c1,4.17%,–
Cc1ccc(-c2csc(NC3OC(=O)c4ccccc43)n2)cc1 (stereo not drawn),7.08%,–
C[C@]12CC[C@@H]3c4ccc(O)cc4C[C@@H](CCCCCCCCCS(=O)CCCC(F)(F)C(F)(F)F)C3[C@@H]1CC[C@@H]2O (stereo partly drawn),-0.311%,–
CC(C)N(C(=O)c1ccc(-c2ccccc2F)cc1)C(C)C,-2.72%,–
COc1ccccc1N1CCN(S(=O)(=O)CCNC(=O)c2ccc(OC(C)C)cc2)CC1,3.56%,–
COc1ccccc1Oc1nc(-c2cccnc2)nc2ccccc12,-13.5%,–
C#CC(C)(C)NC(=O)c1cnc(-c2ccccc2)nc1-c1ccccc1,8.13%,–
O=C(NC(Cc1ccccc1)C(=O)O)/C(=C\c1ccccc1)NC(=O)c1ccco1 (stereo not drawn),16.2%,–
CCOC(=O)c1c(-n2cnnn2)sc(C)c1C,–,35.5 µM (active)
